CSC inhib: blocks cancer stem cells; cancer stem cell-like cells viability, luminescence; inhibition, % at 7.5 µM; 300,000 compounds, 1.1% hits; AID 2717; in the data active = inhibition above about 75%; tested in HMLE shEcad cells
NR3A LBD binder: modulates the human NR3A ligand-binding domain; 340,000 compounds, 2.5% hits; NR3A LBD differential scanning fluorimetry, Tm shift; 0% = protein alone, 100% = glycine-bound protein; Tm shift relative to glycine control, % at 25 µM;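 active = melting temperature shift of at least 10% of the positive control shift, at one fixed dose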
Beta apoptosis: blocks beta cell apoptosis. INS-1E cytokine-induced death, ATP luminescence, 48 h; percent of positive-control rescue, neutral wells zero. protection from apoptosis, % (test concentration not listed). 300,000 compounds, 0.8% hits;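 active = Every replicate reaches about 75%, or at least half do and their mean reaches it too, limit read from the data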;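 also: 0% = cytokine-treated negative control wells and 100% = positive control rescue; higher means more ATP so stronger rescue from cytokine killing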
MPTP inh: blocks calcium-induced mitochondrial swelling | isolated mouse mitochondria, Ca2+ swelling absorbance, 30 min | inhibition, % at 10 µM | 360,000 compounds, 1.4% hits | AID 602449;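 active = inhibition of 50% or more, scaled per plate between neutral and stimulator controls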;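 also: 0% = DMSO wells given calcium and 100% = 1 mM EGTA wells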
SKKanGAS inh: inhibitors of SKKanGAS S. pyogenes growth in kanamycin (SK-promoter or general growth effect) | BacTiter-Glo, 6 h | 300,000 compounds, 1.3% hits | inhibition, % at 7.5 µM | AID 1662;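 active = mean replicate score, as percent of positive control median, at least 50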;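 also: strain carries kanamycin resistance gene driven by streptokinase promoter and grows in 40 µg/ml kanamycin; loss of luminescence reflects streptokinase promoter inhibition or plain growth inhibition; 0% = median of DMSO wells and 100% = positive control at its reference dose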
Mdm2 MdmX PPI: disrupts the human Mdm2-MdmX interaction. SaOS-2 split-luciferase Mdm2/MdmX complementation, luminescence. inhibition, % at 8 µM. AID 485346. 330,000 compounds, 3% hits. O15151+Q00987;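 active = inhibition of at least 50% at 8 µM in the primary screen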
Target sequence (O15151 whole entry, looked up): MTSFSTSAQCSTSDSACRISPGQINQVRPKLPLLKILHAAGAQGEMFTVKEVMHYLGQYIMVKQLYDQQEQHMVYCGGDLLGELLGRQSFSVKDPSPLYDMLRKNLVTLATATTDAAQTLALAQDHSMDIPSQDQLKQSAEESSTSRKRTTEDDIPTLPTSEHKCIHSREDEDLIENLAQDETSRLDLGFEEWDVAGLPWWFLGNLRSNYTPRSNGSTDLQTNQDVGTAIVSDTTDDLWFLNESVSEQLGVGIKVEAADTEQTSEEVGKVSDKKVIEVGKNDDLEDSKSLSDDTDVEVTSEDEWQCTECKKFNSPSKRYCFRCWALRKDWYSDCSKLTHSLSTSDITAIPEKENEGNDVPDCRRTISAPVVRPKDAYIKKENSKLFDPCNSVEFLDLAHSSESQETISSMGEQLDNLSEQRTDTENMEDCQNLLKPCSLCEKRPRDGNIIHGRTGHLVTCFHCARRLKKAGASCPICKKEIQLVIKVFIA
Target sequence (Q00987 whole entry, looked up): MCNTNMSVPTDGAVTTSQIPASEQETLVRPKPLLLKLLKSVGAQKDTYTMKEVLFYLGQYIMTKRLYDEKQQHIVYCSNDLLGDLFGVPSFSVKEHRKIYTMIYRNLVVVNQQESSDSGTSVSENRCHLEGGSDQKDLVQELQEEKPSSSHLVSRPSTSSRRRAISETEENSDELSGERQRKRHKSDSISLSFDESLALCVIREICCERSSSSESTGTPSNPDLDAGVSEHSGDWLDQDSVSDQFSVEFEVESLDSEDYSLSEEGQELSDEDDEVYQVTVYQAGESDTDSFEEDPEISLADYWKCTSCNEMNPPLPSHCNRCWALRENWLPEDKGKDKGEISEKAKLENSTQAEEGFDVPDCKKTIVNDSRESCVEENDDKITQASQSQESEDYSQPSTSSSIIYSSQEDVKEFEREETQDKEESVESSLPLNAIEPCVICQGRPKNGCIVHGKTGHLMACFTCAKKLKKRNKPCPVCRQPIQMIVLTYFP
* marks the source's active call; other numbers are inactive results; . = no result given. Sampled rows, rich in hits. Any-hit rate of the full collection: about 6.9%.

SMILES	CSC inhib	NR3A LBD binder	Beta apoptosis	MPTP inh	SKKanGAS inh	Mdm2 MdmX PPI
N#Cc1ccc(C(=O)Nc2nnc(-c3ccccn3)o2)cc1	-2.7	-3.2	1.5	-1.6	4.4	0.1
Cc1ccc(NC(=O)CNC(=O)c2ccc(OC(F)F)cc2)cc1S(=O)(=O)N1CCCCCC1	.	11.9*	.	1.1	.	.
CO/N=C(/C(=O)N[C@@H]1C(=O)N2C(C(=O)O)=CCS[C@H]12)c1cnc(N)s1	-13.4	.	2.0	0.4	98.9*	.
O=C(Nc1nnc(-c2ccccn2)o1)c1cccc(Cl)c1	28.3	-3.6	-4.1	-10.4	83.3*	-5.7
Nc1nc(-c2ccccc2)c(N=Nc2cccc3ccccc23)s1	55.5	6.0	15.7	11.8	57.4*	25.7
Cc1ccc2nc(-c3cccc(NS(C)(=O)=O)c3)cc(-c3ccccc3)c2c1	114.5*	-2.4	-3.0	0.4	33.1	31.2
N#C/C(=C/c1ccccc1[N+](=O)[O-])c1nc(C2CC2)cs1	-7.2	8.7	-12.2	-1.0	-13.3	-5.1
Cc1ccc(C)c(OCCC(=O)NCCc2ccc(F)cc2)c1	-13.5	0.7	-5.6	-0.2	4.5	34.7
CN(C)S(=O)(=O)c1cc(C(=O)NCC2CCCO2)c(Cl)cc1Cl (configuration not stated)	.	17.8*	-2.6	1.8	-3.3	-5.3
CC(C)CC(=O)NC(c1ccccc1)c1c(O)ccc2ccccc12 (configuration not stated)	-2.4	-2.4	2.0	2.9	1.3	11.4
COc1ccc(N2C(=O)C(C)(C)C2c2c(O)ccc3ccccc23)cc1 (configuration not stated)	17.3	-9.1	2.1	-0.5	16.4	2.6
CCn1cc(CN2CCCC(C(=O)Nc3ccc(-c4cscn4)cc3)C2)c(C)n1 (configuration not stated)	0.9	-0.8	-4.3	0.1	-2.3	-7.1
CCCc1cc(-c2n[nH]c(=S)n2-c2cccc(C)c2)cs1	28.4	13.5*	2.6	-1.7	-7.4	-18.6
O=C(/C=C/c1ccco1)Nc1ccc2nn(-c3ccccc3)nc2c1	2.3	13.8*	1.4	4.7	4.7	.
Cc1ccc(C(=O)NC(=S)NNC(=O)c2ccc([N+](=O)[O-])cc2)cc1	-5.8	-2.7	1.3	6.0	79.5*	24.9
Cc1cc(C[n+]2cc(Cl)ccc2N)c2ncccc2c1	4.9	-1.1	1.6	1.4	-5.6	32.5
COc1cccc(C=NNC(=O)c2ccncc2)c1O	.	-1.0	.	2.5	.	.
Cc1nnc2ccc(-c3cccc(NS(=O)(=O)c4cc(F)ccc4F)c3)nn12	13.7	-0.1	5.4	-0.9	24.9	48.9
CCCOC(=O)c1ccc(Oc2cn[nH]c2-c2ccc(OCC)cc2O)cc1	-7.2	15.9*	-0.7	2.0	77.7*	21.4
FC(F)(F)c1cc(CCN2C(=S)NC[C@@H]2CC2CCCCC2)cc(C(F)(F)F)c1	97.5*	-6.0	7.2	0.1	68.0*	14.6
Cc1ccc(NC(=O)c2cccc(S(=O)(=O)N3CCN(C)CC3)c2)cc1F	-17.7	2.8	-1.3	-0.5	10.7	9.9
Cc1ccc2[nH]c(=O)c(CN(CC3CCCO3)C(=S)Nc3ccccc3)cc2c1 (configuration not stated)	10.9	-23.8	-0.1	-0.3	7.4	39.9
O=C(Nc1nc2ccc(SC(F)F)cc2s1)c1ccc(NS(=O)(=O)c2ccc(F)c(F)c2)cc1	79.4*	47.1*	18.4	19.3	114.3*	-23.1
COc1ccc(NC(=O)CN(C)CC(=O)N2CC(=O)Nc3ccccc32)cc1	-3.2	1.2	1.7	-0.5	.	2.8
Cc1onc(-c2ccccc2)c1C(=O)NC(=S)NNC(=O)c1ccc(O)cc1	18.5	-12.4	23.4	-14.6	105.8*	0.1
CCCCNc1ccc2c3c(cccc13)C(=O)N(CCCC)C2=O	.	11.2*	.	48.7	23.5	.
O=C(CCc1nc2sc3c(c2c(=O)[nH]1)CCCC3)N1CCN(c2ccccc2)CC1	0.2	-3.1	-2.4	0.2	6.4	19.3
Cc1cc(-c2nc(-c3ccncc3)no2)ccc1[N+](=O)[O-]	6.5	-0.3	4.1	1.0	-0.3	-70.5
Cc1cc(C)nc(SCc2ccc(C(=O)N/N=C/c3ccc(C(=O)O)cc3)cc2)n1	-7.0	-0.6	-15.8	-1.1	7.2	3.9
Cc1ccc(NN2C(=O)C=C(c3ccccc3)C2=O)cc1	.	-1.4	.	-1.0	18.1	13.7

High-throughput results as filed in PubChem BioAssay.
